Hits are enriched below; roughly 2.6% of the tested compounds scored in any of these assays.
TLR4-MyD88 BLA: inhibitors of TLR4-MyD88 association in cells, primary screen, cell-based, HeLa CL3-4, BLA complementation, FRET ratio. AID 861, 2007. HeLa CL3-4 TLR4/MyD88 BLA complementation. Toll-like receptor 4 (Homo sapiens) + Myeloid differentiation primary response protein …. 0.18% of 200,000 active. inhibition, % at 8.4 µM; in the data active = inhibition above about 25%
Target sequence (O00206 whole entry, looked up): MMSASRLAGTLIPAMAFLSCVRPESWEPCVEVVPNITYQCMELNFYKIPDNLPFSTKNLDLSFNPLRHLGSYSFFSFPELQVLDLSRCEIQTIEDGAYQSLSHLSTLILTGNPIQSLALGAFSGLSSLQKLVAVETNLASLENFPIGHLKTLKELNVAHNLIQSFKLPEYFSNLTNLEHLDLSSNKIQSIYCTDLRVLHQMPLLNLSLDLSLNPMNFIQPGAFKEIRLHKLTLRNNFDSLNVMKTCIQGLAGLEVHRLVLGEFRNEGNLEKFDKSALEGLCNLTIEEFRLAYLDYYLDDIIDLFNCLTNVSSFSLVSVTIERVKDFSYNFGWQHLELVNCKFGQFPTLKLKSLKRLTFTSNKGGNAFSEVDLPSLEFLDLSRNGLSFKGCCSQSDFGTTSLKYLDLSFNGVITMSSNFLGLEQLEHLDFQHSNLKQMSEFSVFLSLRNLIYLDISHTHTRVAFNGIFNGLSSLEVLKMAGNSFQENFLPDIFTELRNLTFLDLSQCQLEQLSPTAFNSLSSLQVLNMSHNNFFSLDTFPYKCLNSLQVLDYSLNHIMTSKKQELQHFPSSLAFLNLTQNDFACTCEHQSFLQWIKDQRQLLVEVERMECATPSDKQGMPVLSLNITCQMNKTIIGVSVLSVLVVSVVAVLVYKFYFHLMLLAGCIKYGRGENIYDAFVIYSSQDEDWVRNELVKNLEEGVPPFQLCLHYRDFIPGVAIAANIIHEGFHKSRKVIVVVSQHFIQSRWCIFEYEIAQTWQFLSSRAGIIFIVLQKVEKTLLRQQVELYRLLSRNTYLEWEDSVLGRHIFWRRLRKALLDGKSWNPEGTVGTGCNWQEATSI
Target sequence (Q99836 whole entry, looked up): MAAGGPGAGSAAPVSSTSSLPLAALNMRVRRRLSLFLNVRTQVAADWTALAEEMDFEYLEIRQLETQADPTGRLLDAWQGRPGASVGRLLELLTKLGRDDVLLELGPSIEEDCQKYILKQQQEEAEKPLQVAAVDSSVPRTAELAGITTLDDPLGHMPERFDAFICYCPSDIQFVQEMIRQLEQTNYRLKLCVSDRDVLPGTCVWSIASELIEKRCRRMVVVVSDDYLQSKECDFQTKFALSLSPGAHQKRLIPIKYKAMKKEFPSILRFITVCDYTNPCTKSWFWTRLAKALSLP
ABHD5-PLIN5 inh: ABHD5-PLIN5 interaction inhibitors, primary screen, cell lysate, split luciferase complementation, luminescence | Split G. princeps luciferase complementation, 4 h | AID 602281, 2012 | Perilipin-5 (Homo sapiens) + 1-acylglycerol-3-phosphate O-acyltransferase ABHD5 (Homo … | 0.78% of 360,000 active | inhibition, % at 4 µM;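 active = inhibition above the mean inhibition across every tested compound plus 3 SD, cut at about 22% in these data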
NOD2-RIPK2 inh: NOD2-RIPK2 binding disruptors in cells, primary screen, fluorescence, CHO cells, BLA complementation; CCF4 ratio; inhibition, % at 4.98 µM; 0.38% of 360,000 active; in the data active = inhibition above about 21%
Granule exo inh: LAMP-1 surface exposure blockers, TALL-104 cells – cell-based, flow cytometry, MLPCN library, primary screen; inhibition, % at 10 µM; TALL-104 LAMP-1 surface exposure; cells stimulated with thapsigargin and PMA; 0.66% of 360,000 active;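 active = inhibition above about 55%, limit read from the data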
TLR9-MyD88 inh: inhibitors of TLR9-MyD88 association in cells, primary screen, cell-based, CHO, BLA complementation, fluorescence; inhibition, % at 4.98 µM; CCF4 FRET ratio; 0.21% of 340,000 active; Toll-like receptor 9 (Homo sapiens) + Myeloid differentiation primary response protein …; AID 504734, 2011;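 active = inhibition above the mean over all tested compounds plus 3 SD, cut at about 21% in these data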
PRMT1 inh: PRMT1 methyltransferase inhibitors, primary screen, biochemical, fluorescence polarization. Protein arginine N-methyltransferase 1 (Homo sapiens), Q99873. recombinant PRMT1, activity-based probe fluorescence polarization. inhibition, % at 2.79 µM. 1.3% of 370,000 active;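 active = inhibition above about 21% made by adding two undisclosed values, limit read from the data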
Granule exo CP1: inhibitors of lytic granule exocytosis, confirmation, TALL-104 cells, flow cytometry, Cherry Pick01. 11% of 1,500 active. shares compounds with Granule exo inh. LAMP-1 externalization; stimulated with PMA plus thapsigargin. inhibition, % at 10 µM; in the data active = inhibition above about 60%
Hits are given with their value; - = inactive; . = no result given.

SMILES	TLR4-MyD88 BLA	ABHD5-PLIN5 inh	NOD2-RIPK2 inh	Granule exo inh	TLR9-MyD88 inh	PRMT1 inh	Granule exo CP1
CCc1cccc2c(C(=O)C(NCCOC)c3ccccc3)c[nH]c12 (stereo not given)	.	-	-	66	-	-	-
O=S(=O)(Nc1nc2ccccc2s1)c1cc(F)ccc1F	.	-	-	-	-	-	.
CC(C)n1nccc1N(Cc1ccc(Br)cc1)S(=O)(=O)c1ccccc1	.	-	-	90	-	-	-
O=C1CCc2cc(S(=O)(=O)Nc3ccc4c(c3)OCCO4)ccc2N1	.	.	.	.	.	-	.
Cc1ccc(S(=O)(=O)NCc2ccc3c(c2)OCO3)cc1	.	.	.	.	.	-	.
O=C(NCCN1CCOCC1)c1ccc2c(c1)N(Cc1c(F)cccc1Cl)C(=O)c1ccccc1S2	-	-	-	-	-	-	.
COc1ccccc1C(=O)Nc1ccccc1SC(=O)c1ccccc1OC	.	-	-	91	-	52	-
CCN(CC)CCSc1nnc2c3cc(C)ccc3n(Cc3ccccc3)c2n1	.	-	-	64	.	-	-
COc1ccc(CN(C)C(=O)c2ccc(Oc3ccccc3)cc2)cc1F	.	-	-	67	-	-	-
Cn1c(=O)cc(N2CCN(C(=O)c3ccco3)CC2)[nH]c1=O	-	-	-	-	-	-	.
O=C(Cc1cccs1)Nc1nc(-c2ccc(F)cc2F)cs1	-	-	-	64	-	-	-
COc1ccc(CCNC(=O)c2cc3cc(F)ccc3nc2C)cc1OC	.	-	-	-	-	-	.
Cc1ccc2nc3c(c(Nc4ccc(O)cc4)c2c1)CCC3	.	-	-	61	-	-	-
CCC(=O)N1CCN(c2ccc(NC(=O)c3ccc([N+](=O)[O-])o3)cc2Cl)CC1	-	-	-	-	-	-	.
Cc1ccccc1N1CCN(C(=O)CN2C(=O)CC(C)(C)S(=O)(=O)c3ccccc32)CC1	.	.	.	.	.	-	.
CCCCn1c(NCc2ccc3c(c2)OCO3)nc2ccccc21	-	-	-	67	-	-	-
COc1ccc(C(CNC(=O)Cc2ccc(-c3ccccc3)cc2)N(C)C)cc1 (stereo not given)	.	-	-	62	-	-	-
COc1ccc(-c2csc3ncnc(N4CCN(c5ccccc5)CC4)c23)cc1	.	-	-	70	-	-	-
CCCCCNC(=O)C(c1ccnc2ccccc12)n1c(=O)c(-c2ccccc2)nc2ccccc21 (stereo not given)	.	-	-	-	.	-	.
Cc1ccc(C)c(NC(=O)c2nc(-c3ccccc3)n(-c3ccccc3)n2)c1	-	-	-	68	-	-	-
Cc1cc(C)cc(N(CC(=O)NC2CCC(C)CC2)S(=O)(=O)c2ccc([N+](=O)[O-])cc2)c1 (stereo not given)	.	.	.	.	.	-	.
O=C(CNS(=O)(=O)c1c(F)cc(F)cc1Br)OCC(=O)N1CCCC1=O	.	-	-	61	-	-	-
COCCn1c(SCCOc2ccccc2)nc2ccccc2c1=O	-	-	-	67	-	-	-
CCN(CC)Cc1ccc(NC(=O)c2sc3cc(Cl)ccc3c2Cl)cc1	.	-	-	81	-	-	-
Oc1ccc(Nc2nc(-c3ccccc3)nc3ccccc23)cc1	.	-	-	-	-	.	.
SMILES	TLR4-MyD88 BLA	ABHD5-PLIN5 inh	NOD2-RIPK2 inh	Granule exo inh	TLR9-MyD88 inh	PRMT1 inh	Granule exo CP1
COC(=O)[C@]12C[C@H](CC(=O)NCc3ccccc3)C(=O)N(Cc3ccc4c(c3)OCO4)C1=C[C@H](COCc1ccccc1)O[C@@H]2C	.	.	.	.	.	-	.
COC(=O)c1cc(NC(=O)CN(c2ccccc2OC)S(=O)(=O)c2ccccc2)ccc1Cl	-	-	-	68	-	-	-
Cc1ccc(CN2CCCCC(NC(=O)c3ccc(Br)cc3)C2=O)cc1 (stereo not given)	.	.	.	.	.	-	.
CCN(CC)C(=O)CSc1nnc(COc2ccc(OC)cc2)n1N	-	-	-	-	-	-	.
COc1ccccc1C(c1c(N)n(C)c(=O)n(C)c1=O)C(C)[N+](=O)[O-] (stereo not given)	.	-	-	-	.	-	.
Nc1nc(F)nc2c1ncn2[C@@H]1O[C@H](COP(=O)(O)O)[C@@H](O)[C@@H]1O	.	.	.	.	.	-	.
CN(c1cccnc1)c1ccc(NC(=O)Cc2c[nH]c3ccccc23)cc1Br	.	.	.	.	.	-	.
CCn1c(SCC(=O)Nc2ccc(C(=O)OC)cc2)nnc1-c1cccc(Cl)c1	.	.	.	.	.	-	.
CC(C)C(NS(=O)(=O)c1cccc(C(F)(F)F)c1)C(=O)N1CCc2ccccc2C1 (stereo not given)	.	-	-	76	-	-	-
CC(C)Cn1c(N)c(S(=O)(=O)c2cccs2)c2nc3ccccc3nc21	-	-	-	80	-	-	-
CCOc1ccccc1N(CC(=O)Nc1ccccc1F)S(=O)(=O)c1ccccc1	.	-	-	57	-	-	-
COc1ccc(CC(=O)NCC2CCCN(Cc3ccc(OC(F)(F)F)cc3)C2)cc1 (stereo not given)	.	-	-	66	-	-	-
CCOC(=O)N[C@@H](CC(C)C)C(=O)N1CCC[C@H]1C(=O)NCc1ccccc1	.	.	.	.	.	-	.
Cc1ccc(CN(C)C(=O)c2c(C)nn(-c3ccccc3)c2C)cc1	.	-	-	67	-	-	-
CCOc1ccc(N(CC(=O)NCc2ccc(Cl)cc2)S(=O)(=O)c2ccccc2)cc1	.	-	-	77	-	-	-
Cc1ccc(S(=O)(=O)N2CCCc3nc(-c4ccccc4)ccc32)cc1	.	.	.	.	.	-	.
COc1ccc(CCNC(=O)CC2SC(=NCc3ccccc3)NC2=O)cc1 (stereo not given)	-	-	-	-	-	-	.
Cc1ccsc1CN(C)C(=O)c1ccc(Oc2ccccc2)cc1	.	-	-	113	-	-	-
CCCN(CCC)S(=O)(=O)c1cccc(-c2csc(C)n2)c1	.	-	-	59	-	-	-
O=C(Cc1cccc([N+](=O)[O-])c1)Nc1cccc(C(=O)N2CCCC2)c1	.	-	-	-	-	-	.
Cc1ccc(S(=O)(=O)Nc2c(O)ccc3ccccc23)cc1	.	-	-	82	.	.	-
COc1ccc(OC)c(NC(=O)c2ccccc2N(C)S(=O)(=O)c2ccc(C)cc2)c1	.	-	-	61	-	-	-
Cc1ccccc1Cn1cc(COC(=O)NCCc2c[nH]c3ccccc23)nn1	.	.	.	.	.	-	.
Clc1ccc(-c2c(C3=NCCCN3)nnn2-c2ccc(Cl)cc2)cc1	.	-	-	56	-	-	-

Source: PubChem BioAssay (several laboratories)
